Assay results taken from the supplement of paper PMC6555819.

How the values were obtained:
Experiment in all cases: PBM binding z-score (relative to random genomic background probes); higher = stronger binding; sequences stand for … in GC…GCGATTGACAGCGTAGAATGAAGG
[1] = test system: FXR:RXRa (NR concentration 270 nM, RXRa partner concentration 90 nM)
Outline: (§1)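 The probes on custom Agilent 4×180K protein-binding microarrays were double-stranded, with 34-nt variable regions bearing direct-repeat seeds, single-nucleotide variants, half-site ablations and random human genomic background sequences. Incubation lasted 1 h with ligand-free nuclear receptor dimers in PBS pH 7.4, 2% milk, 0.02% Triton X-100, 1 mM DTT, 0.2 mg/mL BSA and 0.4 mg/ml salmon testes DNA. Antibodies against each partner (one per run) detected bound dimers, and fluorescence scans were regression-normalized. Binding z-scores take the random background probes as reference.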

[2] = test system: LXRa:RXRa (NR concentration 270 nM, RXRa partner concentration 90 nM)
Outline: as §1

[3] = test system: LXRa homodimer (NR concentration 270 nM)
Outline: as §1

[4] = test system: LXRb:RXRa (NR concentration 270 nM, RXRa partner concentration 90 nM)
Outline: as §1

[5] = test system: LXRb homodimer (NR concentration 270 nM)
Outline: as §1

[6] = test system: PPARa:RXRa (NR concentration 270 nM, RXRa partner concentration 90 nM)
Outline: as §1

[7] = test system: PPARg:RXRa (NR concentration 180 nM, RXRa partner concentration 90 nM)
Outline: as §1

[8] = test system: PPARg:RXRa 270nM:90nM, anti-RXR (NR concentration 270 nM, RXRa partner concentration 90 nM)
Outline: as §1

[9] = test system: PPARg:RXRa 30nM:10nM, anti-RXR (NR concentration 30 nM, RXRa partner concentration 10 nM)
Outline: as §1

[10] = test system: PPARg:RXRa 90nM:30nM, anti-RXR (NR concentration 90 nM, RXRa partner concentration 30 nM)
Outline: as §1

[11] = test system: PPARg:RXRa DBDmut IVT, anti-RXR (DBD mutation: RXRa K156A/R161A, NR concentration 270 nM, RXRa partner concentration 90 nM)
Outline: as §1

[12] = test system: PPARg:RXRa IVT, anti-PPARg (NR concentration 270 nM, RXRa partner concentration 90 nM)
Outline: as §1

[13] = test system: PPARg DBDmut:RXRa IVT, anti-PPARg (DBD mutation: PPARg1 K132A/R137A, NR concentration 270 nM, RXRa partner concentration 90 nM)
Outline: as §1

[14] = test system: PPARg DBDmut IVT, anti-PPARg (DBD mutation: PPARg1 K132A/R137A, NR concentration 270 nM)
Outline: as §1

[15] = test system: PPARg homodimer (NR concentration 180 nM)
Outline: as §1

[16] = test system: PXR:RXRa (NR concentration 270 nM, RXRa partner concentration 90 nM)
Outline: as §1

[17] = test system: PXR homodimer (NR concentration 270 nM)
Outline: as §1

[18] = test system: RARa:RXR (NR concentration 270 nM, RXRa partner concentration 90 nM)
Outline: as §1

[19] = test system: RARa homodimer (NR concentration 270 nM)
Outline: as §1

[20] = test system: RARb:RXRa (NR concentration 270 nM, RXRa partner concentration 90 nM)
Outline: as §1

| Sequence | PBM binding z-score [1] | PBM binding z-score [2] | PBM binding z-score [3] | PBM binding z-score [4] | PBM binding z-score [5] | PBM binding z-score [6] | PBM binding z-score [7] | PBM binding z-score [8] | PBM binding z-score [9] | PBM binding z-score [10] | PBM binding z-score [11] | PBM binding z-score [12] | PBM binding z-score [13] | PBM binding z-score [14] | PBM binding z-score [15] | PBM binding z-score [16] | PBM binding z-score [17] | PBM binding z-score [18] | PBM binding z-score [19] | PBM binding z-score [20] |
| --- | --- | --- | --- | --- | --- | --- | --- | --- | --- | --- | --- | --- | --- | --- | --- | --- | --- | --- | --- | --- |
| CCGACTGGGGCCGAAAGGTTACCATACCATCCGG | 0.707 | 0.858 | -0.0944 | 1.08 | -1.22 | 2.02 | 1.09 | 1.84 | 0.177 | 1.26 | -0.423 | 0.138 | -1.16 | -1.62 | 0.848 | 1.29 | -0.286 | 1.78 | -0.324 | 2.01 |
| TCTTGTAGATCAAAGGTTAAGAAGGCCGAAGCCT | 1.58 | 2.1 | -0.0136 | 1.83 | -0.281 | 4.6 | 8.22 | 8.32 | 9.13 | 9.04 | 2.13 | 4.06 | 0.462 | 0.582 | 0.29 | 2.19 | 0.104 | 3.33 | -0.0225 | 1.98 |
| CCGACTGGGCCATAAGGTTACCATAAGCCAGCCC | 0.273 | 1.84 | -0.402 | 0.636 | -0.941 | 1.4 | 1.57 | 2.48 | 0.644 | 2.05 | 1.93 | 2.16 | -0.459 | -1.39 | 0.396 | 0.04 | -0.806 | 1.15 | -0.622 | 1.06 |
| CCTATTAGTTGAGCATAAGGGCAACCGAAGCTCG | 0.0961 | -0.117 | 0.193 | -0.0125 | 0.346 | 0.124 | 0.333 | 0.305 | -0.0457 | 0.368 | -0.00699 | 0.0681 | -0.0638 | 0.243 | 1.36 | 0.18 | 0.549 | 0.348 | 1.39 | 1.1 |
| TCATTTAGGTAATACAGGTGAAAGTCGGCATCTA | 1.6 | 1.41 | 0.774 | 1.47 | 1.18 | 2.02 | 0.962 | 2.92 | 4.52 | 3.72 | 3.53 | 3.29 | 1.53 | 1.6 | 1.72 | 1.06 | 0.701 | 1.43 | 2.03 | 1.07 |
| TCTTGTAGATCAACAGGAAGTTAAGAAAGATCGA | 0.112 | 0.0523 | -0.395 | -0.15 | -0.422 | 0.364 | 0.0673 | 1.13 | 2.73 | 1.58 | 1.64 | 0.249 | 0.464 | 0.377 | -0.378 | -0.183 | -0.761 | -0.00111 | 0.174 | -0.318 |
| ATCTCTAGGTAAAGTTCAGTGTAAGATCGATAGA | 1.55 | 2.13 | 2.27 | 1.55 | 1.1 | 2.47 | 3.17 | 4.49 | 2.44 | 4.28 | 2.66 | 2.9 | 1.2 | 1.55 | 2.13 | 2.21 | 2.38 | 1.53 | 1.49 | 2.56 |
